Measured values taken from PubChem BioAssay (Tox21).
Several values for one entry are separate records, joined by “and”; a condition that tells them apart may be missing. Equal entries are not always repeated. Records with an inconclusive call do not appear. Where a call stands in place of a potency, no number is given. Some structures have more than one record in an assay (separate samples or runs), and their calls can disagree. Activity calls are given as the source filed them. Unless noted, calls come from the whole dose curve; as a rule, active = well fitted curve in the direction sought with a large enough effect in the repeat runs; inconclusive = weak or mixed curves; inactive = no such curve, though single readings can be large; an effect the other way counts as inactive or inconclusive.

Experiments:
[1] = qHTS assay for small molecules that induce genotoxicity in human embryonic kidney cells expressing luciferase-tagged ATAD5 (AID 651632); note: nearly all actives have a fitted effect of over 15% in size
Summary of the method: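 Luminescence read-out: after 16 hr compound exposure at 37C, ATAD5-luciferase HEK293T cells received Amplite, 30 min RT, then CCD imaging. A rise in signal marks genotoxic stress.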

[2] = qHTS assay for small molecule agonists of the p53 signaling pathway - cell viability (AID 651633; calls by dose curve; note: nearly all actives have a fitted effect of over 30% in size; note: potency is the fitted concentration of half-maximal effect)
Summary of the method: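 p53RE-bla cells were treated with compound for 16 hours at 37 C. Cytotoxicity was then measured as CellTiter-Glo luminescence after 30 min at room temperature.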

[3] = qHTS assay for small molecules that induce genotoxicity in human embryonic kidney cells expressing luciferase-tagged ATAD5 - cell viability (AID 651634; calls by dose curve; note: nearly all actives have a fitted effect of over 25% in size; note: potency is the fitted concentration of half-maximal effect)
Summary of the method: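 HEK293T ATAD5-luc cells, 2,000/well; compound 15.5 hr, 37C/5% CO2; CellTiter-Fluor 30 min, 37C; fluorescence read.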

[4] = qHTS assay for small molecule disruptors of the mitochondrial membrane potential - cell viability (AID 720634; calls by dose curve; note: nearly all actives have a fitted effect of over 20% in size; note: potency is the fitted concentration of half-maximal effect)
Summary of the method: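 Luminescence from CellTiter-Glo (ATP content) gave viability in HepG2 cells, read in the same wells as the MMP dye assay after 1 hr compound exposure at 37 C.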

[5] = qHTS assay for small molecule disruptors of the mitochondrial membrane potential (AID 720635); note: potency is the fitted concentration of half-maximal effect
Summary of the method: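 HepG2 cells exposed to compound 1 hr at 37C, then Mito-MPS dye 30 min. Ratio read of aggregate (540/590 nm) versus monomer (490/535 nm) fluorescence.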

[6] = qHTS assay to test for compound auto fluorescence at 590 nm (red) in HepG2 cells (AID 720674)
Summary of the method: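 HepG2 cells, 2,000 per well in MEM with 10% FBS, attached overnight at 37 C, then got 23 nL compound or DMSO. After 1 hr at 37 C, 5% CO2, red fluorescence was read at 540/590 nm against Rose Bengal sodium as reference.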

[7] = qHTS assay to test for compound auto fluorescence at 535 nm (green) in HepG2 cells (AID 720675)
[8] = qHTS assay to test for compound auto fluorescence at 460 nm (blue) in HEK293 cells (AID 720678)
Summary of the method: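 Blue read-out at excitation 405 nm and emission 460 nm follows overnight compound exposure of HEK293 cells at 37C in 5% CO2. Activity is given as auto fluorescence equivalency to triamterene.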

[9] = qHTS assay to test for compound auto fluorescence at 590 nm (red) in HEK293 cells (AID 720679)
Summary of the method: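 Red channel, Ex/Em 540/590nm; signal expressed as equivalency to Rose Bengal sodium. HEK293, 2,000 cells/well, 10% dialyzed FBS; 23 nL compound pinned after 4-5 hr attachment; overnight 37C/5% CO2 before reading.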

[10] = qHTS assay to test for compound auto fluorescence at 535 nm (green) in HEK293 cells (AID 720680)
[11] = qHTS assay to test for compound auto fluorescence at 460 nm (blue) in HEK293 cell free culture (AID 720681)
Summary of the method: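 Compounds were added to cell-free DMEM with 10% FBS and fluorescence read directly. The blue channel used 405 nm excitation and 460 nm emission, with triamterene as the reference fluorophore.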

[12] = qHTS assay to test for compound auto fluorescence at 535 nm (green) in HEK293 cell free culture (AID 720682)
Summary of the method: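 Steps: dispense DMEM/10% FBS into empty wells; pin in compound or DMSO; measure fluorescence at 485/535 nm. Values are fluorescein equivalents.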

[13] = qHTS assay to test for compound auto fluorescence at 590 nm (red) in HepG2 cell free culture (AID 720684)
Summary of the method: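 Auto fluorescence equivalency versus Rose Bengal sodium, red channel Ex/Em 540/590 nm; compounds in cell-free MEM/10% FBS; DMSO vehicle control.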

[14] = qHTS assay to test for compound auto fluorescence at 460 nm (blue) in HepG2 cell free culture (AID 720685)
Summary of the method: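 Cell-free plates of MEM plus 10% FBS received 23 nL compound or DMSO vehicle; blue-channel (405/460 nm) intensity scored against triamterene as reference fluorophore.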

[15] = qHTS assay to test for compound auto fluorescence at 535 nm (green) in HepG2 cell free culture (AID 720686)
[16] = qHTS assay to test for compound auto fluorescence at 460 nm (blue) in HepG2 cells (AID 720687)
Summary of the method: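 HepG2 cells in MEM with 10% FBS, attached overnight at 37 C, were exposed to compound or DMSO for 1 hr at 37 C, 5% CO2. Blue fluorescence was read at 405/460 nm, with triamterene as reference fluorophore.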

[17] = qHTS assay to identify small molecule antagonists of the glucocorticoid receptor (GR) signaling pathway - cell viability counter screen (AID 720693); note: nearly all actives have a fitted effect of over 55% in size; note: potency is the fitted concentration of half-maximal effect
[18] = biological target: Glucocorticoid receptor (Homo sapiens) (UniProt P04150); experiment: qHTS assay to identify small molecule agonists of the glucocorticoid receptor (GR) signaling pathway (AID 720691; active = well fitted activation curve with a large enough effect in the signal ratio in the repeat runs, not every such curve was filed as active; the % refers to the signal ratio)
Chain of Glucocorticoid receptor (Homo sapiens) (P04150 whole entry, looked up): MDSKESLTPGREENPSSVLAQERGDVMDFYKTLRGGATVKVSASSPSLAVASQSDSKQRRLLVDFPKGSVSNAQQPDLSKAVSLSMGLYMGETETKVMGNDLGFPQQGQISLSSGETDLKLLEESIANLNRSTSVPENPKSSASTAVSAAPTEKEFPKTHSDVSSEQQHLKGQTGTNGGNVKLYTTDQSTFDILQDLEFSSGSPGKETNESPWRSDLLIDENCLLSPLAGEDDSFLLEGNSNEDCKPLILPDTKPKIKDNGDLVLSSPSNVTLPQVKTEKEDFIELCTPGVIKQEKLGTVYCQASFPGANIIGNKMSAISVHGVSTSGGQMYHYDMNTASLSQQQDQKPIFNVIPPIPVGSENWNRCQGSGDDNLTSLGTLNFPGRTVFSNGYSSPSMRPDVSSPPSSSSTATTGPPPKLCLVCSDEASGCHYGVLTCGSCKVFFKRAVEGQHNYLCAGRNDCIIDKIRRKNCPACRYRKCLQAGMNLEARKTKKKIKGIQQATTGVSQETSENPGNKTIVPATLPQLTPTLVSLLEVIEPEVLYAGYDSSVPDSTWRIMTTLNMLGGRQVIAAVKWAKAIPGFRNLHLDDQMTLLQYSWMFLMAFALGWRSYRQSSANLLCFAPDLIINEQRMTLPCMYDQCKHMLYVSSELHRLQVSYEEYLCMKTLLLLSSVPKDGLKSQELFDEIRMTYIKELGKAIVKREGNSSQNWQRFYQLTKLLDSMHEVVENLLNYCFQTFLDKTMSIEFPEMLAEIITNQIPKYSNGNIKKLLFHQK
Summary of the method: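 HeLa GR-bla reporter line; cells pre-incubated 4 h, compound in DMSO 18 h at 37 C; LiveBLAzer B/G FRET substrate 2 h RT; fluorescence intensity read-out.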

[19] = qHTS assay to test for compound auto fluorescence at 590 nm (red) in HEK293 cell free culture (AID 720683)
Summary of the method: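 Cell-free wells of DMEM with 10% FBS received compound, and intrinsic fluorescence was read at excitation/emission 540/590 nm. Values expressed as equivalence to Rose Bengal sodium.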

Row | SMILES | outcome [1] | Potency [2] | Potency [3] | Potency [4] | Potency [5] | outcome [6] | outcome [7] | outcome [8] | outcome [9] | outcome [10] | outcome [11] | outcome [12] | outcome [13] | outcome [14] | outcome [15] | outcome [16] | Potency [17] | outcome [18] | outcome [19]
1 | CCCCCCn1cc[n+](C)c1 | inactive | inactive | inactive | inactive | 11 µM (active) and 24.5 µM (active) and 22.2 µM (active) | inactive | inactive | inactive | inactive | inactive | inactive | inactive | inactive | inactive | inactive | inactive | inactive |  | 
2 | CCCCCCCCCCCCOS(=O)(=O)O | inactive |  | inactive | inactive | inactive | inactive | inactive | inactive | inactive | inactive | inactive | inactive | inactive | inactive | inactive | inactive | inactive | inactive | 
3 | CC(Cl)(Cl)C(=O)O | inactive |  | inactive | inactive | inactive | inactive | inactive | inactive | inactive | inactive | inactive | inactive | inactive | inactive | inactive | inactive | inactive | inactive | inactive
4 | CCCn1cc[n+](C)c1 | inactive |  | inactive | inactive | inactive | inactive | inactive | inactive | inactive | inactive | inactive | inactive | inactive | inactive | inactive | inactive | inactive | inactive | inactive
5 | C[N+](C)(C)Cc1ccccc1 | inactive | inactive | inactive | inactive | inactive | inactive | inactive | inactive | inactive | inactive | inactive | inactive | inactive | inactive | inactive | inactive | inactive | inactive | 
6 | O=C(O)CCl |  | inactive | inactive | inactive | inactive | inactive | inactive | inactive | inactive | inactive | inactive | inactive | inactive | inactive | inactive | inactive | inactive | inactive | 
7 | O=C(O)C(Cl)Cl | inactive | inactive | inactive | inactive | inactive | inactive | inactive | inactive | inactive | inactive | inactive | inactive | inactive | inactive | inactive | inactive | inactive | inactive | 
8 | CCCCn1cc[n+](C)c1 |  |  | inactive | inactive | inactive | inactive | inactive | inactive | inactive | inactive | inactive | inactive | inactive | inactive | inactive | inactive | inactive |  | inactive
9 | CCCCCCCCCCCCCC[P+](CCCCCC)(CCCCCC)CCCCCC | inactive | 15.4 µM (active) and 19.5 µM (active) and inactive | 27.4 µM (active) and 24.5 µM (active) | 30.8 µM (active) and 24.5 µM (active) and 1.72 µM (active) | 434 nM (active) and 616 nM (active) and 273 nM (active) | inactive | inactive | inactive | inactive | inactive | inactive | inactive | inactive | inactive | inactive | inactive | 12.4 µM (active) and 11.1 µM (active) | inactive | 
10 | Oc1cccc2cccnc12 |  |  | inactive | inactive |  | inactive | inactive | inactive | inactive | inactive | inactive | inactive | inactive | inactive | inactive | inactive | inactive |  | inactive
11 | CN(C)[C@@H]1C(=O)C(C(N)=O)=C(O)[C@@]2(O)C(=O)C3=C(O)c4c(O)cccc4[C@@](C)(O)[C@H]3[C@H](O)[C@@H]12 |  |  | inactive | inactive | inactive and 34.4 µM (active) | inactive | inactive | inactive | inactive | inactive | inactive | inactive | inactive | inactive | inactive | inactive | inactive |  | 
12 | COP(=O)(OC)OC=C(Cl)Cl | inactive | inactive | inactive | inactive | inactive | inactive | inactive | inactive | inactive | inactive | inactive | inactive | inactive | inactive | inactive | inactive | inactive |  | 
13 | O=c1[nH]c(=O)n(Cl)c(=O)n1Cl | inactive |  | inactive | inactive | inactive | inactive | inactive | inactive | inactive | inactive | inactive | inactive | inactive | inactive | inactive | inactive | inactive | inactive | 
14 | COc1ccccc1N | inactive | inactive | inactive | inactive | inactive | inactive | inactive | inactive | inactive | inactive | inactive | inactive | inactive | inactive | inactive | inactive | inactive |  | 
15 | CCn1cc[n+](C)c1C | inactive | inactive | inactive | inactive | inactive | inactive | inactive | inactive | inactive | inactive | inactive | inactive | inactive | inactive | inactive | inactive | inactive |  | 
16 | CC[N+](CC)(CC)CC |  | inactive | inactive | inactive | inactive | inactive | inactive | inactive | inactive | inactive | inactive | inactive | inactive | inactive | inactive | inactive | inactive | inactive | 
17 | O=C(O)c1ccccc1O |  |  | inactive |  |  |  |  |  |  |  |  | inactive |  |  |  |  | inactive |  | 
18 | O=[N+]([O-])O |  |  | inactive |  |  | inactive | inactive | inactive | inactive | inactive | inactive | inactive | inactive | inactive | inactive | inactive | inactive | inactive | 
19 | CCCCCCCCn1cc[n+](C)c1 | inactive | inactive | inactive | inactive |  | inactive | inactive | inactive | inactive | inactive | inactive | inactive | inactive | inactive | inactive | inactive | inactive |  | 
20 | CCCCCCCCCCCCn1cc[n+](C)c1 | inactive |  |  | 154 nM (active) and inactive |  | inactive | inactive | inactive | inactive | inactive | inactive | inactive | inactive | inactive | inactive | inactive |  | inactive | inactive
21 | CCC[N+]1(C)CCCCC1 | inactive | inactive | inactive | inactive | inactive | inactive | inactive | inactive | inactive | inactive | inactive | inactive | inactive | inactive | inactive | inactive | inactive |  | 
